# Reference: a collection of fitness landscapes (doi:10.1016/j.celrep.2020.107928)
# Whole data set: some 81,000 sequences, median “one-hybrid fitness for binding parS DNA” near -0.17, cut for the highest 2% near 0.51. The entries come from a sample that favours the highest values as a whole.
# B1: Caulobacter ParB omega fusion; a variant is named by its letters at X, in order, B8GW30 (parent)
# chain: MESVVVGEPGMSEGRRGLGRGLSALLGEVDAAPAQAPGEQLGGSREAPIEILQRNPDQPRRTFREEDLEDLSNSIREKGVLQPILVRPSPDTAGEYQIVAGERAWRAAQRAGLKTVPIMVRELDDLAVLEIGIIENVQRADLNVLEEALSYKVLMEKFERTQENIAQTIGKSXSHVANXMRLLXLPDEVQSYLVSGELTAXHARAIAAAADPVALAKQIIEGGLSVRETEALARKAPNLSAGKSKGGRPPRVKDTDTQALESDLSSVLGLDVSIDHRGSTGTLTITYATLEQLDDLCNRLTRGI
# Variants of: B1
# Test: one-hybrid fitness for binding parS DNA (scaled: cognate 1, non-cognate 0); higher = stronger binding
# Conditions: with parS DNA site
# How it was run: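 Bacterial one-hybrid selection in E. coli USO rpoZ- hisB- pyrF- with a HIS3 reporter carrying the site 19 bp from the promoter, screening Caulobacter ParB libraries with four specificity codons randomised (NNS). Cells grew 48 hours at 37°C on M9-minus-histidine plus 0.1 mM IPTG and 5 mM 3-AT. Plasmids before and after selection were Illumina-sequenced, three replicate libraries pooled, and variants under 10 reads dropped. Fitness is the log change in variant-to-wild-type read ratio, rescaled to cognate 1, non-cognate 0.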
row,Variant,one-hybrid fitness for binding parS DNA
1,TGHV,≤ 0.2
2,GPHD,≤ 0.2
3,RANQ,≤ 0.2
4,RAYG,1.01
5,RARP,≤ 0.2
6,RACF,0.228
7,RARG,0.956
8,RANE,≤ 0.2
9,RACG,0.971
10,RANG,1
11,RAYD,≤ 0.2
12,RAYH,≤ 0.2
13,RACY,0.435
14,RARD,≤ 0.2
15,PSYN,≤ 0.2
16,WIKS,≤ 0.2
17,SDEV,≤ 0.2
18,WGFG,≤ 0.2
19,PYGM,≤ 0.2
20,CARA,≤ 0.2
21,PAYT,≤ 0.2
22,APAI,≤ 0.2

row,Variant,one-hybrid fitness for binding parS DNA
1,YGRH,≤ 0.2
2,RASG,1
3,RAGG,0.99
4,RALD,≤ 0.2
5,RASF,0.234
6,RASR,≤ 0.2
7,RAGP,≤ 0.2
8,RAGH,0.268
9,RALP,≤ 0.2
10,RAHP,0.241
11,RAHG,1.01
12,RAHK,≤ 0.2
13,RALG,1.01
14,ACSG,≤ 0.2
15,LMLS,≤ 0.2
16,QSHN,≤ 0.2
17,TPPK,≤ 0.2
18,GNDG,≤ 0.2
19,GGIR,≤ 0.2
20,HVTA,≤ 0.2
21,LPSV,≤ 0.2
22,VEFL,≤ 0.2

row,Variant,one-hybrid fitness for binding parS DNA
1,RAQG,1
2,RADG,0.908
3,RADD,≤ 0.2
4,RAQK,≤ 0.2
5,RAQY,0.469
6,RADN,0.372
7,QSRC,≤ 0.2
8,AVDS,≤ 0.2
9,RKRM,0.281
10,RKSD,≤ 0.2
11,RKRK,≤ 0.2
12,RKHQ,≤ 0.2
13,RKSH,≤ 0.2
14,RKHM,0.21
15,RKLR,≤ 0.2
16,RKLM,0.272
17,RKHC,0.882
18,RKSC,0.812
19,RKRC,0.737
20,RKLC,0.921
21,DVNN,≤ 0.2
22,VNYS,≤ 0.2

row,Variant,one-hybrid fitness for binding parS DNA
1,PWEG,≤ 0.2
2,NNLY,≤ 0.2
3,VLIA,≤ 0.2
4,VPYR,≤ 0.2
5,LEDT,≤ 0.2
6,PHLT,≤ 0.2
7,MREY,≤ 0.2
8,RKDC,0.923
9,RKCD,≤ 0.2
10,RKNC,0.806
11,RKND,≤ 0.2
12,RKDR,≤ 0.2
13,RKYQ,0.213
14,RKYR,≤ 0.2
15,RKCH,≤ 0.2
16,RKDF,≤ 0.2
17,RKNP,≤ 0.2
18,RKYC,0.925
19,RKCC,0.908
